# Source: PubChem BioAssay
# System: Sam68 (KHDRBS1)
# Experiment: Sam68 small-molecule binders, primary screen, biochemical, small-molecule microarray, 635 nm fluorescence (AID 1125);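 also: score merges 667 nm channel intensity with signal to noise over triplicate slides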
# Settings: small-molecule microarray binding, higher = more signal
row,SMILES,composite z-score
1,O=C1[C@H]2[C@H]3[C@H](O)[C@H](O)CC(=NOC[C@@H](O)COCc4ccco4)[C@@H]3CC[C@H]2C(=O)N1C1CCCCC1,0.827
2,CC(CCC(=O)OC[C@H]1O[C@H](C#Cc2ccccc2)C=C[C@@H]1Oc1ccc(C)cc1)=NO[C@H](C)c1cn([C@@H]2COC[C@H]2O)nn1,-0.0882
3,C[C@H]1CC[C@H]2C(=O)N[C@H](Cc3ccccc3)C(=O)N2[C@@H]1c1ccccc1,-0.824
4,CC(=O)OC[C@H]1O[C@H](CC=NO[C@H](C)c2cn([C@@H]3COC[C@H]3O)nn2)C=C[C@@H]1OC(C)=O,-0.378
5,O=C1CCCC=C1C(O)COCc1ccccc1 (centres undefined),-1.01
6,COc1ccc(COC(=O)NN=C2C[C@@H](O)[C@@H](O)[C@@H]3[C@@H]4C(=O)N(C5CCCCC5)C(=O)[C@@H]4CC[C@@H]23)cc1,-0.0188
7,COC(=O)CC=C[C@@H](C)[C@@H](C=NOC[C@@H](O)COCc1ccco1)OC,-0.684
8,O=C1[C@H]2[C@H]3[C@H](O)[C@H](O)CC(=NO[C@@H]4O[C@H](CO)[C@@H](O)[C@H](O)[C@H]4O)[C@@H]3CC[C@H]2C(=O)N1C[C@@H]1CCCO1,1.1
9,O=C1[C@H]2[C@H]3[C@H](O)[C@H](O)CC(=NOC[C@@H](O)COCc4ccco4)[C@@H]3CC[C@H]2C(=O)N1Cc1ccccc1,1.3
10,CCOC(=O)[C@H](Cc1ccccc1)NC(=O)CCC1CC(OC(=O)NCCc2ccc(F)cc2)CC2(CCCC(COC(=O)NCc3cccc(C(F)(F)F)c3)O2)O1 (some centres undefined),1.3
11,O=C1C=C[C@@H](O)[C@@H]2[C@@H]3C(=O)N(C4CCCCC4)C(=O)[C@@H]3CC[C@@H]12,0.595
12,CCN1C(=O)[C@H]2[C@@H]3C(=CC[C@H]2C1=O)C(=O)[C@H]1O[C@H]1[C@H]3O,0.657
13,CCOC(=O)[C@H](Cc1ccccc1)NC(=O)CCC1CC(OC(=O)NCc2ccc3c(c2)OCO3)CC2(CCCC(COC(=O)NCCOc3ccccc3)O2)O1 (some centres undefined),1.29
14,CCN1C(=O)[C@H]2[C@H]3[C@H](O)[C@H](O)CC(=NO[C@H](C)c4cn([C@H](CO)Cc5ccccc5)nn4)[C@@H]3CC[C@H]2C1=O,1.1
15,COC(OC)[C@@H](C)[C@H](OC)[C@@H](C)[C@H](OC)c1ccccc1,-1.16
16,CO[C@@H]1COC(=O)[C@H](CCSC)NC(=O)CC=C[C@@H](C)COC(=O)[C@@H]2CCCN2C(=O)CC=C[C@H]1C,0.34
17,CC(C)=NO[C@H](C)c1cn([C@@H]2COC[C@H]2O)nn1,0.317
18,CC(C)=NOC(C)CN1CCCc2nc(C)c(C)cc21 (centres undefined),0.669
19,CC#CCOCCC=C1c2ccccc2[C@@H](OC)[C@@H]1C,0.151
20,O=C1[C@H]2[C@H]3[C@H](O)[C@H](O)CC(=NO[C@@H]4O[C@H](CO)[C@@H](O)[C@H](O)[C@H]4O)[C@H]3CC[C@H]2C(=O)N1C[C@@H]1CCCO1,0.155
21,O=C1C[C@H](c2ccccc2)[C@H](c2ccc(Br)cc2)O1,-0.179
22,CO[C@H]1COC(=O)CC=C[C@@H](C)COC(=O)[C@H]2CCCN2C(=O)CC=C[C@H]1C,0.536
23,O=C(NN=C1C[C@@H](O)[C@@H](O)[C@@H]2[C@@H]3C(=O)N(Cc4ccccc4)C(=O)[C@@H]3CC[C@H]12)OCc1ccccc1,-0.0039

# System: Chordin-like protein 2 (CHRDL2)
# Experiment: CHRDL2 small-molecule binders, primary screen, biochemical, small-molecule microarray, 635 nm fluorescence (AID 1126);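 also: printed compound slides probed with Chrdl2 protein at 4 µg/mL for 1 h at 4 C; score merges 667 nm emission intensity with signal to noise over three replicate slides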
# Settings: small-molecule microarray binding, fluorescence 635 nm; higher = more signal
row,SMILES,composite z-score
1,CON=C(C)CCN1CCCCc2nc(C)c(C)cc21,0.873
2,CCOC(=O)[C@H](Cc1ccccc1)NC(=O)CCC1CC(OC(=O)NCc2cccc3ccccc23)CC2(CCCC(COC(=O)NCC3CCCCC3)O2)O1 (some centres undefined),0.54
3,CO[C@H]1COC(=O)CCC[C@H](C)[C@@H](OC)COC(=O)CC=C[C@@H]1C,0.896
4,C[C@H]1C=CCC(=O)OC[C@H](C)C(=O)N2CCC[C@H]2C(=O)OC1,1.62
5,CC(=O)OC[C@H]1O[C@H](CCON=C(C)C)C=C[C@@H]1OC(C)=O,0.445
6,CC(C)[C@@H](OCc1ccccc1)[C@H](C)C=NO[C@@H](C)c1cn([C@H](CO)Cc2ccccc2)nn1,0.191
7,O=C1C2=CC[C@H]3C(=O)N(C4CCCCC4)C(=O)[C@H]3[C@H]2[C@H](O)[C@@H]2O[C@H]12,0.0365
8,CC(C)(C)N1C(=O)[C@H]2[C@H]3[C@H](O)[C@H](O)CC(=NNC(=O)OCc4ccccc4)[C@H]3CC[C@H]2C1=O,0.303
9,CC(C)(C)N1C(=O)[C@H]2[C@H]3[C@H](O)[C@H](O)CC(=NNC(=O)OCc4ccccc4)[C@@H]3CC[C@H]2C1=O,0.397
10,O=C1C2=CC[C@H]3C(=O)N(C[C@@H]4CCCO4)C(=O)[C@H]3[C@H]2[C@H](O)[C@@H]2O[C@H]12,0.362
11,CO[C@@H]1C=CCC(=O)N[C@@H](C)C(=O)OC[C@@H](NS(=O)(=O)c2ccc(C)cc2)[C@H](C)C=CCC(=O)OC[C@H]1C,1.07
12,C[C@@H]1CC[C@@H](C(=O)O)N[C@H]1c1cccc(N2CCOCC2)c1,0.224
13,CO[C@@H]1COC(=O)[C@@H]2CCCN2C(=O)[C@@H](C)COC(=O)CCC[C@H]1C,0.438
14,O=C1[C@H]2[C@H]3[C@H](O)[C@H](O)CC(=NOC[C@@H](O)COCc4ccco4)[C@@H]3CC[C@H]2C(=O)N1C1CCCCC1,1.52
15,CC(CCC(=O)OC[C@H]1O[C@H](C#Cc2ccccc2)C=C[C@@H]1Oc1ccc(C)cc1)=NO[C@H](C)c1cn([C@@H]2COC[C@H]2O)nn1,0.308
16,C[C@H]1CC[C@H]2C(=O)N[C@H](Cc3ccccc3)C(=O)N2[C@@H]1c1ccccc1,0.678
17,CC(=O)OC[C@H]1O[C@H](CC=NO[C@H](C)c2cn([C@@H]3COC[C@H]3O)nn2)C=C[C@@H]1OC(C)=O,0.85
18,O=C1CCCC=C1C(O)COCc1ccccc1 (centres undefined),-0.137

row,SMILES,composite z-score
1,COc1ccc(COC(=O)NN=C2C[C@@H](O)[C@@H](O)[C@@H]3[C@@H]4C(=O)N(C5CCCCC5)C(=O)[C@@H]4CC[C@@H]23)cc1,-0.108
2,COC(=O)CC=C[C@@H](C)[C@@H](C=NOC[C@@H](O)COCc1ccco1)OC,1.36
3,O=C1[C@H]2[C@H]3[C@H](O)[C@H](O)CC(=NO[C@@H]4O[C@H](CO)[C@@H](O)[C@H](O)[C@H]4O)[C@@H]3CC[C@H]2C(=O)N1C[C@@H]1CCCO1,0.183
4,O=C1[C@H]2[C@H]3[C@H](O)[C@H](O)CC(=NOC[C@@H](O)COCc4ccco4)[C@@H]3CC[C@H]2C(=O)N1Cc1ccccc1,1.4
5,CCOC(=O)[C@H](Cc1ccccc1)NC(=O)CCC1CC(OC(=O)NCCc2ccc(F)cc2)CC2(CCCC(COC(=O)NCc3cccc(C(F)(F)F)c3)O2)O1 (some centres undefined),0.285
6,O=C1C=C[C@@H](O)[C@@H]2[C@@H]3C(=O)N(C4CCCCC4)C(=O)[C@@H]3CC[C@@H]12,0.542
7,CCN1C(=O)[C@H]2[C@@H]3C(=CC[C@H]2C1=O)C(=O)[C@H]1O[C@H]1[C@H]3O,1.21
8,CCOC(=O)[C@H](Cc1ccccc1)NC(=O)CCC1CC(OC(=O)NCc2ccc3c(c2)OCO3)CC2(CCCC(COC(=O)NCCOc3ccccc3)O2)O1 (some centres undefined),0.58
9,CCN1C(=O)[C@H]2[C@H]3[C@H](O)[C@H](O)CC(=NO[C@H](C)c4cn([C@H](CO)Cc5ccccc5)nn4)[C@@H]3CC[C@H]2C1=O,-0.0064
10,COC(OC)[C@@H](C)[C@H](OC)[C@@H](C)[C@H](OC)c1ccccc1,0.473
11,CO[C@@H]1COC(=O)[C@H](CCSC)NC(=O)CC=C[C@@H](C)COC(=O)[C@@H]2CCCN2C(=O)CC=C[C@H]1C,0.946
12,CC(C)=NO[C@H](C)c1cn([C@@H]2COC[C@H]2O)nn1,0.655
13,CC(C)=NOC(C)CN1CCCc2nc(C)c(C)cc21 (centres undefined),0.74
14,CC#CCOCCC=C1c2ccccc2[C@@H](OC)[C@@H]1C,0.337
15,O=C1[C@H]2[C@H]3[C@H](O)[C@H](O)CC(=NO[C@@H]4O[C@H](CO)[C@@H](O)[C@H](O)[C@H]4O)[C@H]3CC[C@H]2C(=O)N1C[C@@H]1CCCO1,0.109
16,O=C1C[C@H](c2ccccc2)[C@H](c2ccc(Br)cc2)O1,0.143
17,CO[C@H]1COC(=O)CC=C[C@@H](C)COC(=O)[C@H]2CCCN2C(=O)CC=C[C@H]1C,1.19
18,O=C(NN=C1C[C@@H](O)[C@@H](O)[C@@H]2[C@@H]3C(=O)N(Cc4ccccc4)C(=O)[C@@H]3CC[C@H]12)OCc1ccccc1,0.36
